Laboratory results taken from PubChem BioAssay (NCI).
The panel holds about 83,000 compounds, 20% with a hit somewhere; the sample as a whole holds those more often.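 How to read the values: 0–100, growth inhibition (40 = 60% inhibited); 0, no net growth; -100 to 0, cell death (-40 = 40% of starting cells died; -100 = all dead).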 Calls of active or inactive are those of the source. How the source made its calls: active means growth percent below 10; inactive means the rest.

Legend:
Assay in all cases: NCI-60 one-dose screen, 48 h (100 = growth as untreated, 0 = no growth, -100 = all killed)
Conditions in all cases: 10 µM
HCT-15 colon = tested on: HCT-15 colon
HT29 colon = tested on: HT29 colon
SNB-75 CNS = tested on: SNB-75 CNS
SNB-19 CNS = tested on: SNB-19 CNS
U251 CNS = tested on: U251 CNS
PC-3 prostate = tested on: PC-3 prostate
SK-MEL-5 melanoma = tested on: SK-MEL-5 melanoma
UACC-62 melanoma = tested on: UACC-62 melanoma
LOX IMVI melanoma = tested on: LOX IMVI melanoma
SK-MEL-28 melanoma = tested on: SK-MEL-28 melanoma
SK-MEL-2 melanoma = tested on: SK-MEL-2 melanoma
EKVX NSCLC = tested on: EKVX NSCLC
UO-31 renal = tested on: UO-31 renal
TK-10 renal = tested on: TK-10 renal
ACHN renal = tested on: ACHN renal
CAKI-1 renal = tested on: CAKI-1 renal
A498 renal = tested on: A498 renal
CCRF-CEM leukemia = tested on: CCRF-CEM leukemia
MOLT-4 leukemia = tested on: MOLT-4 leukemia
SN12C renal = tested on: SN12C renal

Measured: growth

CCCCN(CCCC)c1ccc(C(=NC(C)CCCN(CC)CC)c2ccc(N(C)C)cc2)cc1 (stereo unspecified)
active: HCT-15 colon -79.8% | HT29 colon -71.9% | SNB-75 CNS -34% | SNB-19 CNS -23% | U251 CNS -79.9% | PC-3 prostate -42.4% | SK-MEL-5 melanoma -99.6% | UACC-62 melanoma -73.5% | LOX IMVI melanoma -96.7% | SK-MEL-28 melanoma -72.1% | SK-MEL-2 melanoma -78.9% | EKVX NSCLC -30.4% | UO-31 renal -87.8% | TK-10 renal -8.82% | ACHN renal -41.3% | CAKI-1 renal -5.33% | A498 renal -12.4% | CCRF-CEM leukemia 7.26% | MOLT-4 leukemia -6.33%

CC(=O)OC1Oc2ccccc2-c2oc(=O)c(-c3ccc(F)cc3)cc21 (stereo unspecified)
inactive: HCT-15 colon 95.8% | HT29 colon 99% | SNB-75 CNS 71.8% | SNB-19 CNS 100% | U251 CNS 76.2% | PC-3 prostate 110% | UACC-62 melanoma 50% | LOX IMVI melanoma 85.3% | SK-MEL-28 melanoma 96.7% | SK-MEL-2 melanoma 86.2% | EKVX NSCLC 34.2% | SN12C renal 88.3% | ACHN renal 104% | CAKI-1 renal 93.1% | CCRF-CEM leukemia 91.5% | MOLT-4 leukemia 88.6%
active: SK-MEL-5 melanoma -35.4% | A498 renal -16.1%

c1ccc(CNc2nc(Nc3ccc(-c4nc5ccccc5[nH]4)cc3)c3cn[nH]c3n2)cc1
inactive: SNB-75 CNS 33% | SNB-19 CNS 36.3% | PC-3 prostate 11.8% | EKVX NSCLC 18% | UO-31 renal 29.9% | TK-10 renal 20.4% | A498 renal 27.6%
active: HCT-15 colon 0.22% | HT29 colon -13.9% | U251 CNS -19.8% | SK-MEL-5 melanoma -96.4% | UACC-62 melanoma -40.9% | LOX IMVI melanoma -42.1% | SK-MEL-28 melanoma -8.67% | SK-MEL-2 melanoma -59.2% | ACHN renal -5.37% | CAKI-1 renal 7.33% | CCRF-CEM leukemia 9.8% | MOLT-4 leukemia -39.7%

CCN(CC)CCOC(=O)c1ccc(NC(=O)Nc2cccc(Cl)c2)cc1
inactive: HCT-15 colon 95.6% | HT29 colon 96.3% | SNB-75 CNS 81.8% | SNB-19 CNS 108% | U251 CNS 96.5% | PC-3 prostate 94.7% | SK-MEL-5 melanoma 101% | UACC-62 melanoma 102% | LOX IMVI melanoma 94.6% | SK-MEL-28 melanoma 106% | SK-MEL-2 melanoma 94.7% | EKVX NSCLC 99.2% | UO-31 renal 92.5% | TK-10 renal 96.1% | ACHN renal 108% | CAKI-1 renal 96.8% | A498 renal 79.5% | MOLT-4 leukemia 84.9%
active: CCRF-CEM leukemia -4.69%

Cc1noc(C)c1-c1ccc2nc(NC(=O)[C@H]3CCN(C#N)C3)cn2c1
inactive: HCT-15 colon 84.4% | HT29 colon 78.1% | SNB-75 CNS 67.7% | SNB-19 CNS 108% | U251 CNS 93.7% | PC-3 prostate 91.7% | SK-MEL-5 melanoma 86.6% | UACC-62 melanoma 77.7% | LOX IMVI melanoma 77.7% | SK-MEL-28 melanoma 104% | SK-MEL-2 melanoma 74.1% | EKVX NSCLC 94% | UO-31 renal 66.9% | TK-10 renal 81.2% | ACHN renal 65.3% | CAKI-1 renal 74.4% | A498 renal 88.9% | CCRF-CEM leukemia 105% | MOLT-4 leukemia 95.9%

COC(=O)[C@]12CC[C@@H](C)[C@H](C)[C@@H]1C1=CC[C@@H]3[C@@]4(C)C/C(=N\O)[C@H](O)[C@@]5(C)COC(=C45)C[C@@]3(C)[C@]1(C)CC2
active: HCT-15 colon -92.7% | HT29 colon -92.9% | SNB-75 CNS -87.8% | SNB-19 CNS -66.2% | U251 CNS -96.4% | PC-3 prostate -81.5% | SK-MEL-5 melanoma -97.7% | UACC-62 melanoma -57.6% | LOX IMVI melanoma -71.6% | SK-MEL-28 melanoma -60.3% | SK-MEL-2 melanoma -91.3% | EKVX NSCLC -68.6% | UO-31 renal -85.6% | TK-10 renal -91.2% | ACHN renal -80.9% | CAKI-1 renal -80.7% | A498 renal -88.8% | CCRF-CEM leukemia -49% | MOLT-4 leukemia -62.9%

O=S(=O)(NCCO)c1ccc(OCCOc2ccc(S(=O)(=O)NCCO)cc2)cc1
inactive: HCT-15 colon 103% | HT29 colon 100% | SNB-75 CNS 95% | SNB-19 CNS 102% | U251 CNS 93.7% | PC-3 prostate 89.1% | SK-MEL-5 melanoma 96.5% | UACC-62 melanoma 95.2% | LOX IMVI melanoma 96.6% | SK-MEL-28 melanoma 105% | SK-MEL-2 melanoma 100% | EKVX NSCLC 99.1% | UO-31 renal 81.9% | TK-10 renal 99.5% | ACHN renal 101% | CAKI-1 renal 94.2% | A498 renal 86.1% | CCRF-CEM leukemia 102% | MOLT-4 leukemia 99.6%

COCc1cc2c(cc1Br)OCO2
inactive: HCT-15 colon 100% | HT29 colon 106% | SNB-75 CNS 87.1% | SNB-19 CNS 105% | U251 CNS 99.1% | PC-3 prostate 86.8% | SK-MEL-5 melanoma 107% | UACC-62 melanoma 100% | LOX IMVI melanoma 95.6% | SK-MEL-28 melanoma 99.1% | SK-MEL-2 melanoma 96.7% | EKVX NSCLC 102% | UO-31 renal 84.6% | TK-10 renal 95.7% | ACHN renal 101% | CAKI-1 renal 95% | A498 renal 91.2% | CCRF-CEM leukemia 71.9% | MOLT-4 leukemia 107%
